Compounds with a hit are over-represented: about 19% of the library has one in this group of screens.
HT1080 IDH1KD tx: kills HT-1080 cells with IDH1 knockdown. 2% of 360,000 active. Potency, µM (highest dose often 46.1 µM), inactives show at the top dose activity, negative = toxicity, actives largely listed as cytotoxic. HT-1080 IDH1 knockdown viability, ATP luminescence, 48 h;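 further: potency means the concentration at half of the fitted maximal effect; 0% = DMSO wells and -100% = cell-free medium wells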
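HT-1080-IDH1KD cells (IDH1 knocked down), 750/well in RPMI with 5% FBS, treated with compound 48 h at 37 degrees C. Viability by CellTiter-Glo luminescence, normalised to DMSO and no-cell wells; concentration-response curves classed.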
TDP1 cell CPT: growth inhibition of DT40 Tdp1-/-;hTDP1 cells with camptothecin (screen for TDP1 inhibitors); chicken DT40 Tdp1-/-;hTDP1 cells + 20 nM CPT, ATP luminescence, 48 h; 12% of 420,000 active; Potency, µM (doses to about 46.2 µM), for inactives: at the highest dose activity change, negative = growth inhibition, hits mostly inhibitors; further: potency means the concentration at half of the fitted maximal effect; nearly all actives have a fitted effect of over 55% in size
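Chicken DT40 Tdp1-/- cells complemented with human TDP1, 400 cells/well, exposed to compounds plus 20 nM camptothecin for at least 48 h at 37 C; viability read as ATP content by CellTiter-Glo luminescence.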
TDP1 cell noCPT: qHTS for Inhibitors of human tyrosyl-DNA phosphodiesterase 1 (TDP1): qHTS in cells in absence of CPT. Potency, µM (highest dose often 46.2 µM), without a hit: at the top dose activity change, negative = growth inhibition, most hits filed as inhibitors. 15% of 420,000 active. AID 686978, 2013. DT40 Tdp1-/- hTDP1 cells, no CPT, ATP luminescence, 48 h; further: potency means the concentration at half of the fitted maximal effect; nearly all actives have a fitted effect of over 55% in size
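Seeded 400 DT40-hTDP1 cells/well (vehicle DMSO, no 20 nM CPT); pinned compounds; ≥48 hr at 37 °C; CellTiter-Glo luminescence as viability measure.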
IL1B secr inh: inflammasome signaling inhibition, IL-1 beta readout. activity change, % at 57.5 µM. THP-1 LPS/ATP IL-1B secretion, AlphaLISA, 16 h; hits give low values. 4.7% of 360,000 active; in the data active means activity change below about -50%; inconclusive means mostly about -30% to -49%
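THP-1 cells pretreated 1 hr with compounds (up to 57.5 uM final), then stimulated with LPS (250 ng/mL final) plus ATP (1.25 mM final); secreted IL-1B measured by AlphaLISA after 16 hr, decreased signal indicating inhibition.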
HT1080-NT tox: kills 2HG-producing HT-1080-NT fibrosarcoma cells. 1.6% of 360,000 active. Potency, µM (highest dose often 46.1 µM), without a hit: top-dose activity, negative = less viability, hits mostly cytotoxic. HT-1080-NT fibrosarcoma viability, CellTiter-Glo ATP luminescence, 48 h. AID 686970;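 further: NT is the 2HG producing partner of a matched IDH1 knockdown line; potency means the concentration at half of the fitted maximal effect; 0% = DMSO-treated cells and -100% = media-only wells without cells; nearly all actives have a fitted effect of over 55% in size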
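Viability of the 2HG-overproducing fibrosarcoma line after 48 hours of compound exposure at 37 degrees C was determined by luminescence with CellTiter-Glo, and concentration-effect curves were then fitted and categorized.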
The depositor's hits bear a star; ? = inconclusive; nt = not tested or not shown; ! = a repeat was not active; [ ] = dose if it differs, or a comment. Unless noted, the call rests on the fitted dose curve; in most records, active means well fitted curve in the direction sought with a large enough effect; inconclusive means small, poorly fitted or top-dose-only effect, or another doubt; inactive means no such curve, though single readings can be large; an effect the other way counts as inactive or inconclusive. Unless noted, on the % scale 0 is the no-effect control and ±100 the full control effect.

SMILES	HT1080 IDH1KD tx	TDP1 cell CPT	TDP1 cell noCPT	IL1B secr inh	HT1080-NT tox
CCOC(=O)c1ccc(CNc2ncnc3nc[nH]c23)cc1	nt	3.98µM*	11.2µM*	nt	nt
CC(=O)SCC(=O)N=c1sc2cc(F)ccc2n1C	11.2%	?	20.6µM*	-6.2	13.5%
C[C@]12CCC(=O)C=C1C=C[C@@H]1[C@@H]2CC[C@@]2(C)[C@H]1CC[C@@]21CCC(=O)O1	-2.6%	?	15µM*!	-0.1	-2.5%
CCCCCCN1C[C@@H](n2cc(C3CC3)nn2)[C@H](O)C[C@@H]1c1ccc(Cl)cc1	-0.5%	?	?	-0.3	1.9%
CCc1ccc2[nH]c(=O)c(CN(CCN(C)C)C(=S)NCc3ccco3)cc2c1	?	?	?	-73.9*	-12.1%
C=CCOC(=O)c1[nH]c2c(c1C)C(=O)CC(c1ccco1)C2 (stereo not given)	0.366µM*	0.0206µM*	0.0065µM*	85.8	?
CC(NC(=O)Cc1ccccc1)C1COc2ccccc2O1 (stereo not given)	14.2%	5.2%	-0.2%	2.2	0.7%
CC(C)OCCCNC(=O)c1c(N)n(/N=C/c2ccccn2)c2nc3ccccc3nc12	8.6%	?	23.1µM*	-9.8	21.7%
Cc1ccsc1C(=O)N1CCCC(C)(C(=O)O)C1 (stereo not given)	23.1%	-35.1%	-3.5%	15.7	15.9%
N[C@@H](CSSC[C@H](N)C(=O)O)C(=O)O	nt	4.8%	-5.1%	nt	nt
CCN(CC)S(=O)(=O)c1ccc(C)c(C(=O)Oc2cccc(-c3cnc4ccccc4n3)c2)c1	8.3%	?	20.6µM*	2.6	11.5%
CCc1ccc(OCCn2c(C3CC(=O)N(Cc4ccc(F)cc4)C3)nc3ccccc32)cc1 (stereo not given)	nt	20.6µM*	11.6µM*	nt	nt
O=C(CSc1nnc(-c2ccc(Cl)cc2)o1)N1CCOCC1	4.5%	-12.2%	?	5.3	3.3%
CC[C@]12c3[nH]c4ccccc4c3CCN1C(=O)C(CC(=O)NC/C=C(\C)CCC=C(C)C)C[C@@H]2C(=O)N1CCN(C(=O)c2ccco2)CC1 (stereo not given in full)	?	16.4µM*	?	-52.7*	-29.8%
CCn1c(NCc2cc(Br)ccc2NS(=O)(=O)c2ccc(C)cc2)nc2ccccc21	-21.9%	?	?	3.0	-24.1%
COCC(=O)Nc1cccc(-c2ccc3nncn3n2)c1	1.3%	-13.7%	17.3%	-4.0	-2.5%
O=C1CN(C(=O)c2ccccc2)C(c2ccccc2)c2cc(F)ccc2N1 (stereo not given)	-5.2%	0.5%	-4.8%	3.0	-1.6%
O=C(CCCCCNC(=O)N1CCn2c1nc1ccccc12)NCCc1ccccc1	2.2%	?	?	0.0	2.4%
CCN(CC)CCN(C)Cc1nc(C(c2ccccc2)c2ccccc2)no1	-4.2%	-3.0%	-0.6%	-64.2*	-1.1%
Cc1ccc(NC(=O)CN(C)C(=O)COC(=O)C2=COCCO2)cc1	12.0%	-3.4%	0.3%	10.9	6.1%
COc1ccc(/C=C(/C(=O)c2cccs2)N2C=CC=CC2=C(C#N)C#N)cc1	?	1.16µM*	1.16µM*	-95.2*	?
N#CC1=C(N)Oc2c(oc(CO)cc2=O)C1c1ccsc1 (stereo not given)	-5.5%	1.3%	5.8%	0.0	-0.3%
